Activity calls are given as the source filed them. Unless noted, the rule behind the calls is not given here.
Key:
[1] = system: Wnt5a (protein binding on small-molecule microarray); assay: small molecules binding Wnt5a protein – biophysical, small-molecule microarray, 635/667 nm fluorescence, primary screen (AID 1142); details: 635 nm fluorescence, higher = more signal;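 note: fluorescence read at 667 nm with signal to noise per printed feature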
[2] = ATP-based viability of Huh7 replicon cells – cell-based, CellTiter-Glo luminescence, basal, 48 h, cytotoxicity control for HCV replication inhibitor project, primary screen (AID 1143); details: higher = more signal, called active from +8 up or from −8 down;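 note: Huh7 hepatoma cells carrying a hepatitis C replication reporter with no stimulus; test concentration not given here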
[3] = Pseudomonas biofilm growth suppression – PAO1 strain, BacTiter-Glo luminescence, LB-PBS, primary screen (AID 1144); details: P. aeruginosa PAO1 biofilm, 12 h, higher = more signal
[4] = basal CRE-LacZ reporter activity in PC12 – cell-based, unstimulated, primary screen (AID 1145); details: no forskolin, luminescence, 4.5 h, higher = more signal, called active from +8 up or from −8 down
[5] = forskolin-driven CRE-LacZ activity in PC12 – cell-based, CRE-LacZ reporter, forskolin-stimulated, primary screen (AID 1146); details: luminescence, 4.5 h, higher = more signal, called active from +8 up or from −8 down;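 note: PC12 cells with 6xCRE LacZ reporter stimulated by forskolin 10 µM; beta-galactosidase reporter signal reflecting CREB driven transcription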
[6] = molecular target: Streptavidin (Streptomyces avidinii) (UniProt P22629); assay: compounds binding control protein streptavidin – biophysical, small-molecule microarray, 635/667 nm fluorescence, artefact control for SMM compound annotation, primary screen (AID 1147); details: higher = more signal;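 note: signal reflects streptavidin binding to arrayed compounds as a control protein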
Streptavidin (Streptomyces avidinii), sequence (P22629 whole entry, looked up): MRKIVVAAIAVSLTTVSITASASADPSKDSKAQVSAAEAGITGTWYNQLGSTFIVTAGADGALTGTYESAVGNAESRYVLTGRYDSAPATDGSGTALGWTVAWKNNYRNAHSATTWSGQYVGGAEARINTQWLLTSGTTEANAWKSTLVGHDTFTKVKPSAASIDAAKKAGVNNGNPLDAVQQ

[7] = probe aInhba binding on compound microarray – biochemical, small-molecule microarray, 635/667 nm fluorescence, primary screen (AID 1148); details: higher = more signal;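 note: score merges 667nm spot fluorescence with signal-to-noise for antibody binding to printed compounds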
Torsin-1A (Homo sapiens) [8] = molecular target: Torsin-1A (Homo sapiens) (UniProt O14656); assay: TOR1A wild-type binding on microarray – cell lysate, small-molecule microarray, lysate, 635/667 nm, primary screen (AID 1149); details: COS7 hTOR1A-WT lysate, 635 nm fluorescence, higher = more signal
Torsin-1A (Homo sapiens), sequence (O14656 whole entry, looked up): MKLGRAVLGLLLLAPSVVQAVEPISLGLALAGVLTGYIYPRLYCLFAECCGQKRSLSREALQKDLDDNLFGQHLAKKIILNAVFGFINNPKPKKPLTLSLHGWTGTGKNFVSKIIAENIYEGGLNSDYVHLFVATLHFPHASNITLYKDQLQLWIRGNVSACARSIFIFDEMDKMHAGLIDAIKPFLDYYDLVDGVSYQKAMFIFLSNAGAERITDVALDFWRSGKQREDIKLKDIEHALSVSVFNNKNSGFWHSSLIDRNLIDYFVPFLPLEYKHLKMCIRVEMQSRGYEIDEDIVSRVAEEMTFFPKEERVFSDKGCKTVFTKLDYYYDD

Torsin-1A (Homo sapiens) [9] = molecular target: Torsin-1A (Homo sapiens) (UniProt O14656); assay: torsin A mutant lysate binding on microarrays – cell lysate, small-molecule microarray, COS7 lysate, 635/667 nm fluorescence, primary screen (AID 1150); details: COS7 hTOR1A mutant lysate, 635 nm fluorescence, higher = more signal;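 note: score pools 667 nm emission and signal to noise measuring lysate protein binding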
[10] = system: Sonic hedgehog protein (Shh); assay: Sonic hedgehog microarray binding compounds – biochemical, small-molecule microarray, 635/667 nm fluorescence, primary screen (AID 1151); details: 635 nm fluorescence, higher = more signal;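 note: Shh protein binding to compounds spotted on small-molecule microarray slides; score combines spot fluorescence intensity with signal-to-noise across triplicate slides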
[11] = optical density shifts of acrAB sulA E. coli – strain DRC41, OD650, 48 h, E. coli filamentation inducer project, primary screen (AID 1152); details: higher = more signal, called active from +8 up or from −8 down;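 note: E. coli MC1000 strain DRC41 lacking acrAB efflux pump and sulA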
[12] = probe aLefty1 binding on compound microarray – biochemical, small-molecule microarray, 635/667 nm fluorescence, primary screen (AID 1153); details: higher = more signal;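 note: score merges spot fluorescence with signal-to-noise ratio from the scanned slide images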
[13] = plasmodial surface anion channel blockers, osmotic lysis – cell-based, P. falciparum Indochina, OD700, 1 h, primary screen (AID 1154); details: P. falciparum Indochina infected RBC osmotic lysis, higher = more signal, called active from +8 up or from −8 down
[14] = plasmodial surface anion channel blockers, osmotic lysis – cell-based, P. falciparum Indochina, OD700, 2 h, primary screen (AID 1155);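 note: lysis reports solute entry through the parasite surface anion channel PSAC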; details: P. falciparum Indochina infected erythrocytes, higher = more signal, called active from +8 up or from −8 down
[15] = changes in parasitized red cell lysis, either direction – P. falciparum Indochina, OD700, 3 h, PSAC antagonist project, primary screen (AID 1156); details: P. falciparum-infected erythrocytes, osmotic lysis, higher = more signal, called active from +8 up or from −8 down
[16] = plasmodial surface anion channel blockers, osmotic lysis – cell-based, P. falciparum Indochina, OD700, 18 h, primary screen (AID 1157); details: P. falciparum Indochina infected erythrocytes, osmotic lysis OD700, 18 h; higher = more signal, called active from +8 up or from −8 down
[17] = S6 kinase pathway phospho-S6 level changes – cell-based, A549, cytoblot, luminescence, serum-stimulated, primary screen (AID 1158); details: 5 h, higher = more signal;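 note: serum-stimulated A549 lung adenocarcinoma cells; signal is phosphorylated S6 detected by cytoblot immunostaining with HRP secondary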
[18] = molecular target: NADPH oxidase 2 (Homo sapiens) (UniProt P04839); assay: compounds shifting NOX2 Amplex Red fluorescence – cell-based, HEK293-NOX2, PMA-stimulated, NOX inhibitor project, primary screen (AID 1159); details: 45 min, higher = more signal, called active from +8 up or from −8 down; note: test concentration not given here
NADPH oxidase 2 (Homo sapiens), sequence (P04839 whole entry, looked up): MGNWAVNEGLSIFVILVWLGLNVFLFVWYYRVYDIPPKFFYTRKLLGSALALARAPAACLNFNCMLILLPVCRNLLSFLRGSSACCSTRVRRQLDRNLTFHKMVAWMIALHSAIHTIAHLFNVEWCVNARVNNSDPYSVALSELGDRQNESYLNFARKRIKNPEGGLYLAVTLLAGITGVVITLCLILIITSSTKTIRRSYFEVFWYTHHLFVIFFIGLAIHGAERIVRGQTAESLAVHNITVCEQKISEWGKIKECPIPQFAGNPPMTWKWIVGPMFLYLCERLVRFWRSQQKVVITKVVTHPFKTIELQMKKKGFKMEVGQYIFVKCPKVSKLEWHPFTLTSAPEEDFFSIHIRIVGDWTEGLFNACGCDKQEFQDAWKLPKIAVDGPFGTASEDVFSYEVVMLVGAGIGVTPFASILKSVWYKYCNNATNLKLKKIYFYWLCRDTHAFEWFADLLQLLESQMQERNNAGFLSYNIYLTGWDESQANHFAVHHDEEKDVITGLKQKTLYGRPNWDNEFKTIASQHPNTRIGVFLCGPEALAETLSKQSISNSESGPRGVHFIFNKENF

[19] = molecular target: NADPH oxidase 4 (Homo sapiens) (UniProt Q9NPH5); assay: compounds shifting NOX4 Amplex Red fluorescence – cell-based, HEK293-NOX4, tetracycline-induced, NOX inhibitor project, primary screen (AID 1160); details: HEK293-NOX4, Amplex Red H2O2 fluorescence, 45 min; higher = more signal, called active from +8 up or from −8 down
NADPH oxidase 4 (Homo sapiens), sequence (Q9NPH5 whole entry, looked up): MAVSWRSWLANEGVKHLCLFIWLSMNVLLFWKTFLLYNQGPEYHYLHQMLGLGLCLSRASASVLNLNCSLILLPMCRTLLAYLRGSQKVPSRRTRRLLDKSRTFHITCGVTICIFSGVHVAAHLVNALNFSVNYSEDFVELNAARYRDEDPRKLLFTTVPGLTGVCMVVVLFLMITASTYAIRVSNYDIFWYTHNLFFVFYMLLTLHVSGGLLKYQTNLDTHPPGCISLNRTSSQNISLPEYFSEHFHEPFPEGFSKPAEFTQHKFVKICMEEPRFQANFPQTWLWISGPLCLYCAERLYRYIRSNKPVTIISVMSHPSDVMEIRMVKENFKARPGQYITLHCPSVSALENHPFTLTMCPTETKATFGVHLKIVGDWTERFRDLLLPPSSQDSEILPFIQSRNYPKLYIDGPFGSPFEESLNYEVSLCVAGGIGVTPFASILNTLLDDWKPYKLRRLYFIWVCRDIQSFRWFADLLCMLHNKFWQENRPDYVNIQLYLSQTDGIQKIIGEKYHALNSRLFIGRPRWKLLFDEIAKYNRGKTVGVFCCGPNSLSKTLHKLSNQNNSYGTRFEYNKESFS

[20] = molecular target: NADPH oxidase 5 (Homo sapiens) (UniProt Q96PH1); assay: compounds shifting NOX5 Amplex Red fluorescence – cell-based, HEK293-NOX5, NOX inhibitor project, primary screen (AID 1161); details: HEK293-NOX5, ionomycin, 45 min, higher = more signal
NADPH oxidase 5 (Homo sapiens), sequence (Q96PH1 whole entry, looked up): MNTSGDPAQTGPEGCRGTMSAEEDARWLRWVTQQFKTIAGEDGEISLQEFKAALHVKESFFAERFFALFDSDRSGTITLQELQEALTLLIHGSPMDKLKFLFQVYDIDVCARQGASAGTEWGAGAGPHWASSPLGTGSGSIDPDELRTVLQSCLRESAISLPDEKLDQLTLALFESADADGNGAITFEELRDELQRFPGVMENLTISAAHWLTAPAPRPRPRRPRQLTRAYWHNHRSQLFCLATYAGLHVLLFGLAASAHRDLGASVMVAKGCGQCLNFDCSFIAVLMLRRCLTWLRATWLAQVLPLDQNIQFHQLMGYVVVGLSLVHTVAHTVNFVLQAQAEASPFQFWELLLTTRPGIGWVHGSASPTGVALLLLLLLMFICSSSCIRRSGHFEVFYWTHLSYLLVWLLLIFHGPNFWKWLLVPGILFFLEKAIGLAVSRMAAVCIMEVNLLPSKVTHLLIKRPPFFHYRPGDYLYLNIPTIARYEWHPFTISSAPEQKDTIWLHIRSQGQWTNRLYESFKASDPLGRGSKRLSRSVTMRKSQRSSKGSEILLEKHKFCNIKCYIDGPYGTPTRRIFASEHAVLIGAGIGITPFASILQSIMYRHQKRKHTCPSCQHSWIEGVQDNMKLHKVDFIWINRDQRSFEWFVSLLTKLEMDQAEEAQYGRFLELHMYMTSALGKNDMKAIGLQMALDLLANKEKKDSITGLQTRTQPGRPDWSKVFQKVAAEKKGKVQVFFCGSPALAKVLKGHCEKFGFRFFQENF

Structure (SMILES) | composite z-score [1] | z-score [2] | z-score [3] | z-score [4] | z-score [5] | composite z-score [6] | composite z-score [7] | composite z-score (Torsin-1A (Homo sapiens) [8]) | composite z-score (Torsin-1A (Homo sapiens) [9]) | composite z-score [10] | z-score [11] | composite z-score [12] | z-score [13] | z-score [14] | z-score [15] | z-score [16] | z-score [17] | z-score [18] | z-score [19] | z-score [20]
O=C1O[C@H](c2ccccc2)[C@H](c2ccccc2)N2[C@H]1[C@@H](C(=O)NC[C@H](O)c1ccccc1)[C@]1(C(=O)Nc3ccc(C#CC4=CCCCC4)cc31)[C@H]2c1ccc(OCCO)cc1 | 0.271 | -4.66 (inactive) | -0.625 (inactive) | 0.0653 (inactive) | -0.337 (inactive) | 0.635 | -0.0695 | 0.257 | 0.705 | 1.11 | -0.266 (inactive) | 0.0248 | 3.76 (inactive) | 2.55 (inactive) | 0.0828 (inactive) | 2.26 (inactive) | -0.099 | 1.13 (inactive) | 0.611 (inactive) | 1.32
Cc1ccc([C@@H]2CC=C(C(=O)O)[C@H](c3ccccc3)N2S(=O)(=O)c2ccc(C)cc2)cc1 | 0.382 | -0.385 (inactive) | 0.134 (inactive) | 0.332 (inactive) | -0.311 (inactive) | 1.77 | 0.277 | 0.385 | 0.528 | 0.157 | -1.17 (inactive) | 1 | 1.83 (inactive) | 0.929 (inactive) | 0.692 (inactive) | 0.708 (inactive) | -0.256 | 0.489 (inactive) | -1.2 (inactive) | -0.96
COc1ccc(CCN2C(=O)[C@@]3(c4ccc([N+](=O)[O-])cc4)CC(=O)N(CC45CC6CC(CC(C6)C4)C5)[C@@H]3c3ccc(CO)cc32)cc1 | -0.209 | -0.252 (inactive) | 0.655 (inactive) | 0.155 (inactive) | -0.036 (inactive) | -0.168 | 0.333 | 0.16 | 0.335 | 0.483 | 0.683 (inactive) | 0.585 | 1.39 (inactive) | 0.77 (inactive) | 0.393 (inactive) | 0.427 (inactive) | -0.385 | -0.447 (inactive) | -0.968 (inactive) | 1.43
C=CCC(OC(C)=O)[C@@H]1[C@@H](N(Cc2cccc3ccccc23)C(=O)c2ccc(C)cc2)c2cc(OCCCO)ccc2N1C(=O)c1ccc(-c2ccccc2)cc1 (stereo not given in full) | -0.0459 | -0.552 (inactive) | 0.528 (inactive) | 0.455 (inactive) | 0.289 (inactive) | 0.425 | -0.0719 | 0.0621 | -0.213 | 0.0891 | 2.5 (inactive) | 0.0384 | 0.441 (inactive) | -1.33 (inactive) | -1.24 (inactive) | -1.5 (inactive) | 2.07 | -0.0559 (inactive) | 1.01 (inactive) | 2.96
COc1ccc([Si](C)(C)[C@@H]2[C@@H](CCO)O[C@]3(C(=O)N(Cc4ccc(NC(=O)[C@H](C)O)cc4)c4ccccc43)[C@H]2C)cc1 | 0.186 | -8.04 (active) | -0.261 (inactive) | 18.4 (active) | -1.12 (inactive) | 0.458 | -0.0471 | 0.504 | 0.392 | 0.599 | 1.12 (inactive) | 0.0378 | 31.4 (active) | 27.1 (active) | 1.58 (inactive) | 2.46 (inactive) | 0.597 | 0.535 (inactive) | 1.26 (inactive) | 0.648
O=C/C=C/c1ccc(/C=C/c2ccccc2)cc1 | -0.378 | -2.23 (inactive) | -0.0603 (inactive) | -0.141 (inactive) | -0.795 (inactive) | -0.0122 | -0.128 | -0.373 | -0.479 | 0.609 | 2.42 (inactive) | 0.25 | 3.87 (inactive) | -0.941 (inactive) | 1.17 (inactive) | -1.73 (inactive) | 0.972 | 0.825 (inactive) | -1.69 (inactive) | 1.4
COCCCNC(=O)[C@@]1(c2ccc([N+](=O)[O-])cc2)CC(=O)N(C2CCCCC2)[C@@H]1c1ccc(CO)cc1 | -0.155 | -1.72 (inactive) | 0.0997 (inactive) | -0.269 (inactive) | 0.207 (inactive) | -0.826 | -0.417 | 0.661 | -0.699 | -0.256 | 0.857 (inactive) | -0.602 | 1.93 (inactive) | 0.349 (inactive) | 1.76 (inactive) | 0.499 (inactive) | -0.203 | 0.929 (inactive) | 0.721 (inactive) | 0.537
COC(=O)Cn1c(C(=O)N2CCCC2)cc2c1C[C@H]1CN(C(=O)c3ccccc3)[C@@](Cc3ccc(OC)cc3)(C(=O)OC)[C@@H]21 | 0.381 | -2.77 (inactive) | 0.74 (inactive) | 1.72 (inactive) | 1.59 (inactive) | 0.927 | 0.711 | -0.0629 | 0.306 | -0.812 | -1.45 (inactive) | 0.51 | 15.3 (active) | 2.13 (inactive) | 1.68 (inactive) | 1.43 (inactive) | -0.56 | 0.857 (inactive) | 0.778 (inactive) | 2.44

Reference: PubChem BioAssay
